This passage reports inhibition results from PubChem BioAssay AID651650 (Sanford-Burnham Center for Chemical Genomics, 2012).

Chain of Neuropilin-1 (Homo sapiens) (O14786 whole entry, looked up): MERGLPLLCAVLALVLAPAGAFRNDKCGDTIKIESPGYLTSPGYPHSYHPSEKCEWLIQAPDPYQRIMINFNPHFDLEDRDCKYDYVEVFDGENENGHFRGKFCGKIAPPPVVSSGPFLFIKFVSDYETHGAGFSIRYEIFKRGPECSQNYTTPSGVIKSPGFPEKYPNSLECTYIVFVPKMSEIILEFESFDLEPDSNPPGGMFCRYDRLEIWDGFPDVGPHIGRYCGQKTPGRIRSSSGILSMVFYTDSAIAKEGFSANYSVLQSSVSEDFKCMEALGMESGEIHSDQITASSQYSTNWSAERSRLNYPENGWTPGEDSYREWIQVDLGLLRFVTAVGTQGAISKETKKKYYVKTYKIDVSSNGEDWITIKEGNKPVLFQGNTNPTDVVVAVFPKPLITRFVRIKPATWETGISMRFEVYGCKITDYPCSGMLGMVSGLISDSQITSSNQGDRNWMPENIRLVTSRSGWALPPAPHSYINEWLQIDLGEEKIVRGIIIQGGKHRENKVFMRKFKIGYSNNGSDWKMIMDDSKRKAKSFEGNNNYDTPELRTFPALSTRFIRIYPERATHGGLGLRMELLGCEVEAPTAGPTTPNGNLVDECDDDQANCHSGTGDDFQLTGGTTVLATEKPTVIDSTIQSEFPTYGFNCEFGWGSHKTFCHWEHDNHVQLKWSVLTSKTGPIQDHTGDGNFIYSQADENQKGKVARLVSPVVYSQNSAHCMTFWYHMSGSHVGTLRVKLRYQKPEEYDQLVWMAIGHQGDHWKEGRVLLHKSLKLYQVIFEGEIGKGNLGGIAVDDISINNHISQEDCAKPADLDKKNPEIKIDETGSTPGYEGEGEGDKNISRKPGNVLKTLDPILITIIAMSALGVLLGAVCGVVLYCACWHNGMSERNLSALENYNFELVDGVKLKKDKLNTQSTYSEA

The test concerns the target Neuropilin-1 (Homo sapiens) (UniProt O14786). The experiment in a line: NRP-1 b1b2 CendR peptide binding inhibitors, dose response, biochemical, FP and AlphaScreen panel (AID 651650). To be noted: NRP-1 b1b2 / RPARPAR peptide binding, FP or AlphaScreen; run 1, at 100 µM (top of the series).
A word on the inhibition: it is the change of the read-out against control, counted positive when it falls. `Cc1ccc(C2(O)CCN3CCCCC32)cc1` (centres undefined): the inhibition is -5.87%. The value for `O=S(=O)(c1cc(Cl)cc(Cl)c1)N1Cc2cc(-c3ccccc3)ccc2-n2nncc2C1` was 13.6%. `CN1C[C@H](CO)C=C2c3cccc4[nH]cc(c34)C[C@H]21`: the inhibition amounted to 51.6%. Next, `CC1(C)CN=C(Nc2ccc(F)c(Cl)c2)S1`: 82.2%. For the molecule `Cc1ccc(Cn2nnnc2CN2CCC(n3nnc4ccccc43)CC2)cc1`, the inhibition worked out at 15.9%. Take `C=CCN1C(=O)C2(C(C(=O)OCC)=C(N)Oc3ccccc32)c2c1c1ccccc1oc2=O` (centres undefined): the inhibition came out at 4.11%.

Turning to `CCC1C2Cc3ccc(O)cc3C1(CC)CCN2C` (centres undefined), the inhibition came out at 3.24%. For `O=C1C=CC(=O)C2C1C1(Cl)C(Cl)=C(Cl)C2(Cl)C1(Cl)Cl` (centres undefined), the inhibition was 44.9%. Turning to `CCC(=NCCc1ccccc1)c1c(O)n(C2CCCCC2)c(=O)[nH]c1=O`, the inhibition amounted to 42.9%. As for `COC(=O)C1=C(c2cccc(C#N)c2)C[C@@H]2CC[C@H]1N2C(=O)NCCO`, the inhibition was found to be 39.7%. Take `Cc1c(NP(=O)(C(C)(C)C)C(C)(C)C)c(=O)n(-c2ccccc2)n1C`: the inhibition is 31.8%. The value for `COC(=O)C1=C(c2ccc(F)cc2OCc2ccccc2)C[C@@H]2CC[C@H]1N2C(=O)NCCNC(C)=O` was 95.9%; that for `CC(=O)OC1CC[C@]2(C#N)[C@H]3CC[C@]4(C)[C@H](C5C=CC(=O)O5)CCC4(O)C3CCC2(O)C1` (some centres undefined) was 58.3%. Consider `Cc1ccc(C(=O)C2CN3CCC2CC3)cc1` (centres undefined), for which the inhibition was 26.3%.
